Our source for the outcome and AC50 values is PubChem BioAssay (EPA / NIEHS).

Records with an inconclusive call do not appear. The source made the active and inactive calls. How the source made its calls, unless noted: active means hit-call score of the fitted dose curve at least 0.9, where 1 is the maximum; inconclusive means response in the unintended direction; inactive means score below 0.9.

Test [1] is described as follows: ATG_GLI_CIS: Attagene CIS-FACTORIAL HepG2 Assay for human Zinc Finger Protein GLI1 (AID 2282945; active means hit-call score of the fitted dose curve at least 0.9, where 1 is the maximum; inactive means score below 0.9). To be noted: HepG2, Attagene cis-factorial reporter mRNA, GLI element; actives raise or lower the signal. The procedure, abridged: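 Bidirectional curve fits relative to DMSO, using reporter mRNA levels from RT-PCR plus capillary electrophoresis. Cells were HepG2 transiently carrying cis-regulated reporter constructs, harvested 24 h after dosing.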

For test [2], the target named is Hepatocyte nuclear factor 6 (Homo sapiens) (UniProt Q9UBC0). Put plainly: ATG_HNF6_CIS: Attagene CIS-FACTORIAL HepG2 Assay for human Hepatocyte Nuclear Factor 6 (HNF6) (AID 2282952; active means hit-call score of the fitted dose curve at least 0.9, where 1 is the maximum; inactive means score below 0.9). To be noted: HepG2 Attagene cis-factorial HNF6 reporter transcription; actives raise or lower the signal. The procedure, abridged: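 Endogenous transcription factor activity in human HepG2 liver cells was captured through cis-regulated reporter constructs. After 24 h treatment, reporter mRNA was measured by RT-PCR with capillary electrophoresis, and activity was fitted in both directions relative to DMSO.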
Chain of Hepatocyte nuclear factor 6 (Homo sapiens) (Q9UBC0 whole entry, looked up): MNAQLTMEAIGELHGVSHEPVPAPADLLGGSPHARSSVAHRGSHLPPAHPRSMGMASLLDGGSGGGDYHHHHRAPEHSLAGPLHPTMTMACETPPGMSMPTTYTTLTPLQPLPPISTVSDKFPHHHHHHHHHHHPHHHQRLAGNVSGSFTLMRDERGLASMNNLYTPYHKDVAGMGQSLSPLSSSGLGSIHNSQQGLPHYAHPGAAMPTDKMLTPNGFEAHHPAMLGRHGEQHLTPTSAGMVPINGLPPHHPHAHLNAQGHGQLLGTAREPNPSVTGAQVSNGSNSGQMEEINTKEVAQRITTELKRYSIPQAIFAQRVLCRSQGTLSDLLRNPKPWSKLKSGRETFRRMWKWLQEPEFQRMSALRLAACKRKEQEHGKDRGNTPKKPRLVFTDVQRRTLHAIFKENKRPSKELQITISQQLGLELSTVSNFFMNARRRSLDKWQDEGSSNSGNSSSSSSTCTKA

The target in test [3] is Heat shock factor protein 1 (Homo sapiens) (UniProt Q00613). Description: ATG_HSE_CIS: Attagene CIS-FACTORIAL HepG2 Assay for human Heat Shock Transcription Factor 1 (HSE) (AID 2282953; active means hit-call score of the fitted dose curve at least 0.9, where 1 is the maximum; inactive means score below 0.9). As to conditions: HepG2 HSE cis-reporter, Attagene RNA transcription; actives raise or lower the signal. The procedure, abridged: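 After a 24 h incubation with test chemical, transfected HepG2 cells were harvested for RNA; reporter transcripts were measured by RT-PCR and capillary electrophoresis. Values reflect gain or loss of signal relative to DMSO.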
Chain of Heat shock factor protein 1 (Homo sapiens) (Q00613 whole entry, looked up): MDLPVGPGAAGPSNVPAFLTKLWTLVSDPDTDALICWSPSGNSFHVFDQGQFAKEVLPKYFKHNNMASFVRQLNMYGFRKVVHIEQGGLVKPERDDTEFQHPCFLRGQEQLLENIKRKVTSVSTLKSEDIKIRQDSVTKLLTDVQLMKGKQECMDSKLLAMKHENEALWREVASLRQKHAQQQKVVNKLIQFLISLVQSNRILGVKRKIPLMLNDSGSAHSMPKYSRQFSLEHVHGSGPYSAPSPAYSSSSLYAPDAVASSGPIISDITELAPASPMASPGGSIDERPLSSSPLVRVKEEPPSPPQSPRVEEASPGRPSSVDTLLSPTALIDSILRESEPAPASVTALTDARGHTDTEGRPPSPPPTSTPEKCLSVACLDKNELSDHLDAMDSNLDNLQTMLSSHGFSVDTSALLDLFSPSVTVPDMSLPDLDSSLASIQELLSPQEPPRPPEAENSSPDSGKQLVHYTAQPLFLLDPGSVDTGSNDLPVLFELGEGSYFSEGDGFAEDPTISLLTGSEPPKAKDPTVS

Test [4] in a line: ATG_PBREM_CIS: Attagene CIS-FACTORIAL HepG2 Assay for human Phenobarbital-responsive Enhancer Module (PBREM) (AID 2282955; active means hit-call score of the fitted dose curve at least 0.9, where 1 is the maximum; inactive means score below 0.9). As to conditions: HepG2 PBREM cis-reporter, Attagene multiplexed transcription; actives raise or lower the signal. The procedure, abridged:
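Measures endogenous factor action on a phenobarbital-responsive enhancer module. HepG2 transiently carrying cis reporters, 24 h treatment, mRNA read-out by RT-PCR plus capillary electrophoresis.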

In test [5] the target is Signal transducer and activator of transcription 3 (Homo sapiens) (UniProt P40763). Put plainly: ATG_STAT3_CIS: Attagene CIS-FACTORIAL HepG2 Assay for human Signal Transducer and Activator of Transcription 3 (STAT3) (AID 2282963; active means hit-call score of the fitted dose curve at least 0.9, where 1 is the maximum; inactive means score below 0.9). As to conditions: HepG2, Attagene cis-factorial STAT3 reporter transcription; actives raise or lower the signal. The procedure, abridged: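 Cis-factorial format: endogenous transcription factors in HepG2 drive transfected reporter units. After 24 h treatment, reporter RNA was reverse-transcribed, amplified, FAM-labelled and HpaI-digested before CE analysis; activity scored in both directions against DMSO.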
Chain of Signal transducer and activator of transcription 3 (Homo sapiens) (P40763 whole entry, looked up): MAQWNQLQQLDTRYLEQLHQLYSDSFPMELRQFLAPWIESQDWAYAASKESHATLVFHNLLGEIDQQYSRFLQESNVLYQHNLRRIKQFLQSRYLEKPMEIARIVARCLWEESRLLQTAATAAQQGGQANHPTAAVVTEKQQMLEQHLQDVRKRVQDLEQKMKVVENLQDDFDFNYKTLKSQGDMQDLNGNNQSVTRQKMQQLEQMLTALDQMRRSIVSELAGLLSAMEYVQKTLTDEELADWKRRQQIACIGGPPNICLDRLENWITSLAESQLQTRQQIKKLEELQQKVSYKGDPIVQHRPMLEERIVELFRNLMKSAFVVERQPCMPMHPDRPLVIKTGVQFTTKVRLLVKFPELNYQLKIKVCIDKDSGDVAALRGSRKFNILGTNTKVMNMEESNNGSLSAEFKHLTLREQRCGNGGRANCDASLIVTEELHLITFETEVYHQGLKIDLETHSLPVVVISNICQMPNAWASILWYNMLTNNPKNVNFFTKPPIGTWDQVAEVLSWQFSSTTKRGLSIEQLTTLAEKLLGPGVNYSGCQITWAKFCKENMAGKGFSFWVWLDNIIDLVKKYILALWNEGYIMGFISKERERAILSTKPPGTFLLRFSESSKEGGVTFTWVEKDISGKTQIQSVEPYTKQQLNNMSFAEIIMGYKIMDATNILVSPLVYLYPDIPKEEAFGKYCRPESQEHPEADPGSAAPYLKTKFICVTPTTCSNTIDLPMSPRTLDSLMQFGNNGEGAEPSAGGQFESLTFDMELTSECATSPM

The target in test [6] is Hepatocyte nuclear factor 4-alpha (Homo sapiens) (UniProt P41235). Put plainly: ATG_HNF4a_TRANS: Attagene TRANS-FACTORIAL HepG2 Assay for human Hepatocyte Nuclear Factor 4 alpha (HNF4a) (AID 2282982). To be noted: HepG2 HNF4a transactivation reporter, mRNA readout. The procedure, abridged:
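Multiplexed reporter assay: transfected HepG2, 24 h exposure, total RNA → oligo(dT) RT → PCR → 6-FAM extension → HpaI digest → CE fluorescence. DMSO = negative control.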

Test [7] in a line: ATG_NF_kB_CIS: Attagene CIS-FACTORIAL HepG2 Assay for human Nuclear Factor Kappa B (NF-kB) (AID 2282991; active means hit-call score of the fitted dose curve at least 0.9, where 1 is the maximum; inactive means score below 0.9). As to conditions: HepG2 Attagene cis-factorial NF-kB reporter mRNA; actives raise or lower the signal. The procedure, abridged: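 Fluorescence of labelled RT-PCR products separated by capillary electrophoresis gives reporter mRNA levels from transfected HepG2 cells exposed 24 h; values are fitted in both directions relative to DMSO.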

Test [8] in a line: ATG_Oct_MLP_CIS: Attagene CIS-FACTORIAL HepG2 Assay for human Octamer-Binding Transcription Factor (Oct) (AID 2282993; active means hit-call score of the fitted dose curve at least 0.9, where 1 is the maximum; inactive means score below 0.9). As to conditions: HepG2 Attagene cis-factorial Oct reporter, mRNA; actives raise or lower the signal. The procedure, abridged:
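Cells of the HepG2 line express promoter-controlled reporter sequences whose mRNA levels, after 24 h treatment, are measured by RT-PCR and capillary electrophoresis. Increases and decreases are scored relative to DMSO.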

The target of test [9] is human Peroxisome Proliferator-activated Receptor alpha (PPARa), PPARA (gene 5465) (UniProt Q07869). Description: ATG_PPARa_TRANS: Attagene TRANS-FACTORIAL HepG2 Assay for human Peroxisome Proliferator-activated Receptor alpha (PPARa) (AID 2283001). The procedure, abridged: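 Transfected HepG2 cells treated with test chemical for 24 h. RNA isolated, reverse-transcribed with oligo(dT), PCR-amplified, FAM-labelled and HpaI-digested. Fragments sized by capillary electrophoresis; gain-of-signal fit relative to DMSO.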
Chain of human Peroxisome Proliferator-activated Receptor alpha (PPARa), PPARA (gene 5465) (Q07869 whole entry, looked up, the tested form may be a part): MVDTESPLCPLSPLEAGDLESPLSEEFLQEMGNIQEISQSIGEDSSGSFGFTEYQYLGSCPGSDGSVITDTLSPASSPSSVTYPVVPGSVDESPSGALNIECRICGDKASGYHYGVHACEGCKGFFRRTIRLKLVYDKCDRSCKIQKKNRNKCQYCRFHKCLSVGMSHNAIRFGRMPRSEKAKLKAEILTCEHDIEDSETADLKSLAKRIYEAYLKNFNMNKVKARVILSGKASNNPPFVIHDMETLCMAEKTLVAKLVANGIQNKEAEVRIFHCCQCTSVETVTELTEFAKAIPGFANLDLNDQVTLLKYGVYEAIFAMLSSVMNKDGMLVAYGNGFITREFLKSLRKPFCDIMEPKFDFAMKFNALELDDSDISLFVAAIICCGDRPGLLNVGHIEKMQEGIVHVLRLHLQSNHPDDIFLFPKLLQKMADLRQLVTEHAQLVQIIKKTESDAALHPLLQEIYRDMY

The target of test [10] is human Retinoid X Receptor beta (RXRb), RXRB (gene 6257) (UniProt P28702). Description: ATG_RXRb_TRANS: Attagene TRANS-FACTORIAL HepG2 Assay for human Retinoid X Receptor beta (RXRb) (AID 2283013). The procedure, abridged:
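Read-out: reporter mRNA induction via RT-PCR plus capillary electrophoresis fluorescence, analysed as signal increase relative to DMSO. Cells were human HepG2, transiently transfected with GAL4-UAS reporter constructs and chimeric receptor-Gal4 fusions, dosed for 24 h.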

Test [11] is described as follows: TOX21_p53_BLA_p3_viability: Viability Assessment in the Tox21 HCT-116 p53 Agonism Beta-lactamase Assay, Phase 3 (AID 2283593).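 Further: cells exposed to compound for 16 h before reading.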 The procedure, abridged: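 Cellular ATP was quantified by CellTiter-Glo luminescence, read after 30 min at room temperature. Beforehand, HCT116 cells (4000/well) received compound 5 h post-seeding, 217-fold diluted from DMSO, then incubated 16 h at 37C.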

Test [12] addresses Cellular tumor antigen p53 (Homo sapiens) (UniProt P04637). Description: TOX21_p53_BLA_p3_ratio: Tox21 HCT-116 p53 Agonism Beta-lactamase Assay, Ratio, Phase 3 (AID 2283596). The procedure, abridged:
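Cells were seeded at 4000/well, rested 5 h at 37C, then dosed with DMSO compound solutions (217-fold dilution) for 16 h. CCF4-AM substrate was loaded for 2 h at room temperature, and the 460/530 nm emission ratio was fitted for gain of signal versus DMSO.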

The target is the same in test [13]. Put plainly: TOX21_p53_BLA_p5_ratio: Tox21 HCT-116 p53 Agonism Beta-lactamase Assay, Ratio, Phase 5 (AID 2283599). The procedure, abridged:
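Beta-lactamase reporter ratio (blue 460 nm over green 530 nm, 405 nm excitation) after 2 h CCF4-AM loading, in HCT-116 cells exposed 16 h at 37 C to compounds pinned at 217-fold dilution. Increases relative to DMSO baseline scored.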

Test [14] can be described thus: TOX21_p53_BLA_p5_viability: Viability Assessment in the Tox21 HCT-116 p53 Agonism Beta-lactamase Assay, Phase 5 (AID 2283600). The procedure, abridged: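 Viability is taken from cellular ATP content, measured by luciferase luminescence in the same wells after the beta-lactamase ratio read. Cells are seeded at 4000 per well and exposed to DMSO-dissolved compounds, diluted 217-fold, for 16 h.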

The target of test [15] is Cellular tumor antigen p53 (Homo sapiens) (UniProt P04637). Put plainly: TOX21_p53_BLA_p4_ratio: Tox21 HCT-116 p53 Agonism Beta-lactamase Assay, Ratio, Phase 4 (AID 2283601). The procedure, abridged: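 Signal is the blue/green (460nm/530nm) ratio of cleaved versus uncleaved CCF4-AM substrate, read after 2 h substrate loading. Cells were HCT116 carrying the p53-responsive beta-lactamase reporter, dosed 16 h at 37C, 5% CO2; CellTiter-Glo measured in parallel.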
Chain of Cellular tumor antigen p53 (Homo sapiens) (P04637 whole entry, looked up): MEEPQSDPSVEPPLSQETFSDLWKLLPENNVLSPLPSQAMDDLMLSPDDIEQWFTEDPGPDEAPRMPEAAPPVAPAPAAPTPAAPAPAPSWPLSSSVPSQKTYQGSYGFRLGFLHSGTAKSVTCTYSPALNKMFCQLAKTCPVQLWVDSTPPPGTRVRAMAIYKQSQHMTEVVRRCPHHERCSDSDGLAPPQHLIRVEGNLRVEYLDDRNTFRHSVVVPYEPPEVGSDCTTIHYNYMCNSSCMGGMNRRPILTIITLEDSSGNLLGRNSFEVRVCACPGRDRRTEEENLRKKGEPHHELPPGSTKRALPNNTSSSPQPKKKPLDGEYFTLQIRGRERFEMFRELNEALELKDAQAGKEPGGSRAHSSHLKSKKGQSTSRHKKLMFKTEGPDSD

Test [16] can be described thus: ATG_SREBP_CIS: Attagene CIS-FACTORIAL HepG2 Assay for human Sterol Regulatory Element Binding (SREBP) (AID 2282962; active means hit-call score of the fitted dose curve at least 0.9, where 1 is the maximum; inactive means score below 0.9). To be noted: HepG2 Attagene cis-factorial SREBP reporter, mRNA; actives raise or lower the signal. The procedure, abridged:
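Endogenous factor activity is measured in HepG2 through multiplexed reporter units under cis-element control. Following a 24 h incubation, reporter transcripts are reverse-transcribed, PCR-amplified and sized by capillary electrophoresis; activity is fitted in both directions relative to DMSO.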

Test [17] can be described thus: ATG_NRF2_ARE_CIS: Attagene CIS-FACTORIAL HepG2 Assay for human Nuclear Factor Erythroid 2 Related Factor 2 (NFR2) response to Antioxidant Response Elements (ARE) (AID 2282992; active means hit-call score of the fitted dose curve at least 0.9, where 1 is the maximum; inactive means score below 0.9). As to conditions: HepG2 Attagene ARE/NRF2 reporter, transcription factor activity; actives raise or lower the signal. The procedure, abridged:
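Endogenous transcription factor activity in human liver HepG2 cells is tracked via a cis-element-driven reporter within a multiplexed set. mRNA induction is read by RT-PCR and capillary electrophoresis after 24 h, with DMSO as baseline.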

Test [18] in a line: TOX21_p53_BLA_p2_viability: Viability Assessment in the Tox21 HCT-116 p53 Agonism Beta-lactamase Assay, Phase 2 (AID 2283591).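 Further: compound exposure lasted 16 h at 37 °C; actives lower the ATP signal meaning cytotoxicity.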 The procedure, abridged:
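Cytotoxicity readout: CellTiter-Glo ATP luminescence, 30 min at room temperature, after the beta-lactamase read. Cells were HCT116 exposed 16 h at 37C to compounds pin-transferred at 217-fold dilution from DMSO stocks.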

Test [19] can be described thus: ATG_GRE_CIS: Attagene CIS-FACTORIAL HepG2 Assay for human Glucocorticoid Response Elements (GRE) (AID 2282947; active means hit-call score of the fitted dose curve at least 0.9, where 1 is the maximum; inactive means score below 0.9). To be noted: HepG2 GRE cis-reporter, Attagene multiplex mRNA; actives raise or lower the signal. The procedure, abridged: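 Multiplexed cis-reporter mRNA induction, HepG2, 24 h post-dose. RT-PCR, FAM-labelled, HpaI-digested amplicons by CE. Bidirectional fit vs DMSO.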

Chain of human Retinoid X Receptor beta (RXRb), RXRB (gene 6257) (P28702 whole entry, looked up, the tested form may be a part): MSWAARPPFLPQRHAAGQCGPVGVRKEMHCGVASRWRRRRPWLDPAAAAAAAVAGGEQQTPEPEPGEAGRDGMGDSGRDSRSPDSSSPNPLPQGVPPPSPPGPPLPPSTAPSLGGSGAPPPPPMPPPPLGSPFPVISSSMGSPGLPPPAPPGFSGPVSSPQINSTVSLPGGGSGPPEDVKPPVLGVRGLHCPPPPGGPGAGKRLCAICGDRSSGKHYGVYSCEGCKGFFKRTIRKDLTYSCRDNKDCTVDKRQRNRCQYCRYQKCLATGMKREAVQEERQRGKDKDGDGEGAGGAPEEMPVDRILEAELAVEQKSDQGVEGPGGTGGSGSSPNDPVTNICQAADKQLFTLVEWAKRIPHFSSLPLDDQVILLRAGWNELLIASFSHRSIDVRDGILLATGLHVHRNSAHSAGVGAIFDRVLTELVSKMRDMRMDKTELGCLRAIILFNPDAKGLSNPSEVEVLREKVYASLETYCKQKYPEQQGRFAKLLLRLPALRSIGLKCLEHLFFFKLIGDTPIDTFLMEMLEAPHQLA
Chain of Hepatocyte nuclear factor 4-alpha (Homo sapiens) (P41235 whole entry, looked up): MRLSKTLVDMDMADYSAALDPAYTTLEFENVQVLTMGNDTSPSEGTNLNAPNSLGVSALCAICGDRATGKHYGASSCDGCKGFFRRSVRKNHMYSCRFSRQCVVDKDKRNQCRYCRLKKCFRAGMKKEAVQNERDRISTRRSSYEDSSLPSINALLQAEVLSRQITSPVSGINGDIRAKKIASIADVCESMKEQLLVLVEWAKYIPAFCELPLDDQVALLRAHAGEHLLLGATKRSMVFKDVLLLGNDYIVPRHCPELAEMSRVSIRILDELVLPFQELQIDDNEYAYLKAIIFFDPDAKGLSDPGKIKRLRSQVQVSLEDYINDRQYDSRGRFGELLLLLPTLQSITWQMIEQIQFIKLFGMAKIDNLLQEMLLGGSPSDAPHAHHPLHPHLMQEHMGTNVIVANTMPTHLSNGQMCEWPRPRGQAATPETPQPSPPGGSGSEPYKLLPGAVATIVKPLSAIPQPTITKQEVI

For the molecule `CC/C=C\CC1=C(C)CCC1=O`, the result in test [1], in test [2], in test [3], in test [4], in test [5] and in [6] was inactive. In addition, the call in test [7], in test [8], in [9], in test [10], in test [11] and in test [12] was inactive. Moreover, the result in test [13], in [14] and in test [15] was inactive.

With `COc1ccccc1OCC(O)CO` (stereo unspecified), the molecule was called inactive in [2], in test [16], in [5], in [6], in test [7] and in test [17]. The call in test [8], in [9], in test [10], in [18], in test [12] and in [13] was inactive. Further, the call in test [14] and in [15] was inactive.

Regarding `CN(C)c1ccc(C(c2ccccc2)c2ccc(N(C)C)cc2)cc1`, the outcome in test [1], in [2], in test [3], in test [4], in test [16] and in test [5] was inactive. In addition, the molecule was called inactive in test [6], in test [7], in test [10], in test [18], in test [11] and in test [12]. For the same molecule, the outcome in test [13], in test [14] and in [15] was inactive. The AC50 in test [17] was 68.1 µM (active).

Turning to `c1cc(N(CC2CO2)CC2CO2)ccc1Cc1ccc(N(CC2CO2)CC2CO2)cc1` (stereo unspecified), the AC50 in [1] was 26.4 µM (active); in test [16] it was 26.4 µM (active); in test [8], 8.18 µM (active); in test [12], 81.6 µM (active); in test [13], 55.4 µM (active); in test [15] it was 33.1 µM (active). For the same molecule, the molecule was classed as inactive in [19], in [2], in test [4], in test [6], in test [7] and in test [17]. Besides, the outcome in test [10], in [18], in test [11] and in test [14] was inactive.
